Source: PubChem BioAssay
Only some compounds are listed: those with a hit (about 3% of all), similar ones and a draw of the others.
Peg3 promoter: Peg3 promoter-driven luciferase inhibitors, primary screen, cell-based, HeLa, luciferase luminescence | HeLa PEG-Prom luciferase reporter, overnight | inhibition, % at 20 µM | 360,000 compounds, 1.7% hits | AID 588405, 2011;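 active = inhibition of at least 50% at 20 µM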
MITF TRPM1 inh: inhibitors of MITF-dependent TRPM1 promoter reporter, primary screen, cell-based, SK-MEL-5, single point, luciferase | AID 488899, 2010 | 330,000 compounds, 0.83% hits | SK-MEL-5 TRPM1 promoter luciferase, 24 h | inhibition, % at 12.5 µM;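 active = mean inhibition across replicates of 60% or more, whatever share of single replicates reaches that level; inconclusive = some that reach 60%, reason not given; inactive = mean inhibition across replicates below 60%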
HIF-2a block: HIF-2a reporter inhibitors, primary screen, luminescence, 786-0 RCC cells. AID 624352, 2012. 786-0 RCC cells HIF-2a reporter, luciferase luminescence, overnight. 360,000 compounds, 0.72% hits. inhibition, % at 18.8 µM;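 active = inhibition of the luminescence signal of 40% or more relative to plate controls, in a single-dose primary screen at 18.75 µM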
ABHD5 PLIN5 PPI: ABHD5-PLIN5 interaction inhibitors, primary screen, cell lysate, split luciferase complementation, luminescence | Split G. princeps luciferase complementation, 4 h | 360,000 compounds, 0.78% hits | inhibition, % at 4 µM | Perilipin-5 (Homo sapiens) + 1-acylglycerol-3-phosphate O-acyltransferase ABHD5 (Homo …;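 active = inhibition above the mean inhibition across every tested compound plus 3 SD, cut at about 22% in these data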;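 also: 0% = DMSO only wells and the 100% control is not disclosed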
Target sequence (Q00G26 whole entry, looked up): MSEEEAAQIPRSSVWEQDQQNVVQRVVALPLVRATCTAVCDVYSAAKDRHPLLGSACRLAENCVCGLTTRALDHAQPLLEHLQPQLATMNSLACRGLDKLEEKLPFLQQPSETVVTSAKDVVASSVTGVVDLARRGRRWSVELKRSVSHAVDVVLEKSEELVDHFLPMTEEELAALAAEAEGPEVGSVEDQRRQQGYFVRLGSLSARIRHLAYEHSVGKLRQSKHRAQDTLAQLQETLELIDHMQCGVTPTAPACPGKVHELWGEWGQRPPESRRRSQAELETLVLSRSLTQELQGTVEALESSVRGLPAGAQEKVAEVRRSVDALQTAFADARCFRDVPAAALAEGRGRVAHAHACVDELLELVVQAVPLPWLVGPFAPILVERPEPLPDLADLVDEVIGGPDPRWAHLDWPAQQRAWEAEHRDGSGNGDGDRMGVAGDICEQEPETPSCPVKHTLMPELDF
Target sequence (Q8WTS1 whole entry, looked up): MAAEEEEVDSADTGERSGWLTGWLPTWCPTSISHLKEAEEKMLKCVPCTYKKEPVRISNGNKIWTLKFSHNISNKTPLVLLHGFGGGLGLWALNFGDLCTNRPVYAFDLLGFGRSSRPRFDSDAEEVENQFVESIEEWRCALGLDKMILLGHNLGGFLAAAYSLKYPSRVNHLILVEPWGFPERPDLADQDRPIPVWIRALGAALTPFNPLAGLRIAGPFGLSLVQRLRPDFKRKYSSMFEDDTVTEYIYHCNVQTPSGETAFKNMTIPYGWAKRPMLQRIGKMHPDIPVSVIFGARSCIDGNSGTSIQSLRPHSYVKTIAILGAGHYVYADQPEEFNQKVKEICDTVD
KKLEB cytotox: cytotoxicity in KKLEB CF airway cells, primary screen, cytotoxicity control for CF NF-kB inhibitor project, cell-based, uHTS, fluorescence assay plates | KKLEB CF airway cells viability, ATPlite luminescence, overnight; hits give low values; cells stimulated with P. aeruginosa culture filtrate | activity change (cytotoxicity), % at 5 µM | 360,000 compounds, 0.36% hits;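 active = corrected activity change at or below -50% at 5 µM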
CF NFkB block: inhibitors of PAF-induced NF-kB signaling, primary screen, cell-based, GFP fluorescence, uHTS; 360,000 compounds, 0.86% hits; inhibition, % at 5 µM; AID 588850, 2011; KKLEB NF-kB-GFP reporter, GFP fluorescence overnight;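 active = at least 50% inhibition at 5 µM, scaled per plate between neutral and stimulator controls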;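 also: PAF is a Pseudomonas aeruginosa culture filtrate used as stimulus; plate controls were PAF-stimulated DMSO wells for no effect and unstimulated DMSO wells for full effect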
The depositor's hits bear a star; ? = inconclusive; / = no result given.

SMILES	Peg3 promoter	MITF TRPM1 inh	HIF-2a block	ABHD5 PLIN5 PPI	KKLEB cytotox	CF NFkB block
CCN(CC)CCNc1ccc(CO)c2oc3ccccc3c(=O)c12	7	/	40*	8	-6	-37
CC(C)c1ccc(OCC(=O)Nc2c3c(nn2C(C)(C)C)CS(=O)(=O)C3)cc1	5	-1	7	5	11	-14
COC(=O)c1ccc(COc2ccccc2/C=C(\C#N)C(=O)Nc2ccc(C)cc2)cc1	-236	-19	-174	1	-39	30
O=C(Nc1ccccc1N1CCN(C(=O)c2ccc(Cl)cc2)CC1)c1ccc([N+](=O)[O-])o1	27	87*	9	8	-15	4
Clc1ccc2nc(N3CCNCC3)nc(-c3ccccc3)c2c1	101*	-17	16	18	-29	26
O=C(C[C@@H]1CC[C@@H]2[C@H](COC[C@H](O)CN2S(=O)(=O)c2ccccc2)O1)Nc1ccccc1	/	/	3	-3	/	/
O=C1CCCC[C@@H](O)[C@H](O)C[C@H](c2ccccc2)O1	/	/	6	-5	/	/
COC(=O)C1=C(C)N(Cc2ccccc2)C(=NCCc2c[nH]c3ccccc23)N[C@H]1c1cccc(F)c1	102*	46	3	9	-23	24
C/C(CC(=O)Nc1ccccn1)=N\NC(=O)c1cnccn1	12	6	21	-5	6	0
Cc1noc(C)c1-c1ccc(C(=O)NC2CCCCC2)c2occc12	-165	/	-328	-5	-13	-30
Cc1cc(C(=O)N/N=C/c2ccc([N+](=O)[O-])s2)n[nH]1	-20	70*	26	-5	0	-6
CCN(CC)S(=O)(=O)c1cccc(NC(=O)CC2CCCC2)c1	12	8	9	-4	6	-8
CCC1C(=NO)C(CC)C(c2ccccc2)NC1c1ccccc1 (stereo unspecified)	64*	-9	32	-17	-8	48
CCn1nc(C(=O)Nc2nc(-c3ccccn3)cs2)c2ccccc2c1=O	51*	/	-4	8	-4	-17
CCOC(=O)C1=CNS(=O)(=O)NC1c1ccc(C)cc1 (stereo unspecified)	4	-7	-3	-4	-3	2
O=C(Nc1nc(-c2ccccn2)cs1)c1cc(Cl)ccc1[N+](=O)[O-]	47	79*	-49	-4	-2	-44
COc1ccc(Cl)cc1-c1cc(C(=O)Nc2ccc(Br)cc2)[nH]n1	-11	/	4	-5	7	-56
CCOC(=O)c1c(NC(C)=O)sc2c1CCC(C=NCCCN(CC)CC)=C2Sc1ccccc1	20	38	19	48*	-6	-6
O=C(Nc1ccc(Cl)cn1)c1cc2ccccc2o1	-144	-16	-51	-7	-3	0
CC12CCC(=O)N1C(C(=O)Nc1nnc(SCc3ccc(F)cc3)s1)CS2 (stereo unspecified)	5	4	-1	-2	-4	12
COc1cc(C)c(C(=O)CC(=O)c2c(C)cc(OC)cc2C)c(C)c1	50*	/	23	-6	-6	9
CCCCSc1nc(C)cc(SCC(=O)N/N=C/c2cccc(OC)c2O)n1	53*	50	19	-5	0	10
CCOC(=O)c1cccc(C(=O)Nc2nc3ccc(OC)cc3s2)n1	-133	-51	-198	0	-55*	-19
Cc1cnc(C=NNC(N)=S)c2cccc(N)c12	32	66*	-12	-32	-5	4
CCOc1ccc(CCN2C(=S)N([C@@H](CC(C)C)CN3CCCC3CN3C(=S)NC[C@@H]3Cc3ccc(O)cc3)C[C@@H]2Cc2ccc(O)cc2)cc1 (stereo partly specified)	87*	15	-48	-6	-7	40
SMILES	Peg3 promoter	MITF TRPM1 inh	HIF-2a block	ABHD5 PLIN5 PPI	KKLEB cytotox	CF NFkB block
COc1ccc(Oc2ccc(/C=C/C(=O)c3cccc(OC)c3)cc2[N+](=O)[O-])cc1	114*	1	34	10	1	-28
CCC(C)NC(=O)C1c2ccccc2C(=O)N1Cc1ccc(F)cc1 (stereo unspecified)	-2	6	17	2	11	-14
COc1ccc(CNC(=O)C(c2ccc(C)cc2)N(Cc2cccs2)C(=O)c2ccc3c(c2)OCCO3)cc1 (stereo unspecified)	63*	5	-67	0	-94*	100*
COC(=O)C1=C(C)N(Cc2ccccc2)C(=NCc2ccccc2)N[C@H]1c1ccccc1	92*	83*	-2	13	-17	-16
O=C1c2ccccc2C(=O)c2c1ncn2-c1ccccc1	-2	61*	-19	0	5	-25
NC(=O)CC(NC(=O)Cc1ccc(Br)cc1)c1ccc(NC2CCCC2)c([N+](=O)[O-])c1 (stereo unspecified)	61*	-37	-23	-8	-31	1
COc1ccc(CN2C(=O)c3cccnc3C2=O)cc1S(=O)(=O)N(C)c1cccc(C)c1	6	5	-3	-4	-22	0
C=CCn1c(SCC(=O)Nc2sccc2C(N)=O)nc2ccc(Cl)cc2c1=O	52*	20	23	13	-7	-13
COC(=O)C[C@H]1N(S(=O)(=O)c2ccc(C)cc2)C(C(C)C)CC1(C(=O)OC)C(=O)OC (stereo partly specified)	/	/	1	-2	/	/
Oc1cccc(C(O)CNCc2ccc(OCc3ccc(Cl)cc3Cl)cc2)c1 (stereo unspecified)	93*	-13	0	7	-16	-6
CC(C)(C)c1ccc(Cn2c(=N)n(CC(O)c3ccco3)c3ccccc32)cc1 (stereo unspecified)	105*	98*	1	11	-22	25
COc1cc(CN2C[C@@H](CO)O[C@@H](n3cnc4c(N5CCOCC5)ncnc43)C2)cc(OC)c1OC	3	/	24	12	1	-18
Cc1ccc(/C=N/Nc2ccnc3cc(Cl)ccc23)c(C)c1	111*	87*	8	-9	-36	-16
Cc1ccc(CNc2ccc(N3C(=O)CCCC3=O)cc2[N+](=O)[O-])cc1	6	6	2	-4	-2	12
CN(Cc1ccccc1)c1nc(-c2ccc([N+](=O)[O-])cc2)nc2ccccc12	8	2	-2	0	-8	12
CCOC(=O)c1[nH]c2ccc(OC)cc2c1NC(=O)CN1CCC2(CC1)OCCO2	17	-11	9	-4	4	0
